Screening data: PubChem BioAssay, National Center for Advancing Translational Sciences (NCATS)
D3 antag: D3 dopamine receptor (human) antagonism; P35462; actives 2.5% (n = 360,000); max response, negative = inhibition, %; D3R cells, DiscoveRx beta-arrestin luminescence, antagonist mode; hits give low values; AID 652054; in the data active = max response below about -50%; inconclusive = no clear call, values can overlap the other calls; note: % is set by controls: 0 for no effect and ±100 for the full control effect
Target sequence (P35462 whole entry, looked up): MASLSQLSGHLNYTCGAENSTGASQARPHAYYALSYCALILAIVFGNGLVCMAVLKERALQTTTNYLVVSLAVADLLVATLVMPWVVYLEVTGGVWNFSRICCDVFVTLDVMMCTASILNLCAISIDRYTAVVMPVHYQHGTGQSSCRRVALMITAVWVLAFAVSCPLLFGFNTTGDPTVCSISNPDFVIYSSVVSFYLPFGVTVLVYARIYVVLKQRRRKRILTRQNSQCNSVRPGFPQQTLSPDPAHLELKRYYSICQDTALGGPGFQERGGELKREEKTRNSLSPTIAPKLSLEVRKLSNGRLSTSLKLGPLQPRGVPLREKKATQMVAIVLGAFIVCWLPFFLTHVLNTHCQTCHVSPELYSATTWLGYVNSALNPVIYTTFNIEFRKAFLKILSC
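Cells expressing the human receptor were seeded at 1500 cells/well, incubated overnight at 37 degrees C in 5% CO2, then exposed to library compounds with dopamine controls for 90 minutes at 37 degrees C before luminescent detection.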
ATXN viability: viability counter-screen for ATXN expression inhibitors | Potency, µM (highest dose often 56.7 µM), usual class: cytotoxic | S2 cells (HEK-293 line with an ATXN2-luciferase reporter) viability, CellTiter-Fluor protease fluorescence, 24 h | actives 0.49% (n = 400,000); note: potency is the fitted concentration of half-maximal effect; nearly all actives have a fitted effect of over 40% in size
TGFb inhibitor: TGF-b pathway inhibition. Potency, µM (series often up to 46.1 µM), inactives show at the top dose activity, negative = inhibition, hits mostly inhibitors. actives 1.2% (n = 410,000). HepG2 CAGA-GFP TGF-b/SMAD3 reporter, GFP fluorescence, 18 h; TGF-beta stimulated, 500 pg/mL final. AID 588855; note: potency is the fitted concentration of half-maximal effect; % is set by controls: 0 for no effect and ±100 for the full control effect; nearly all actives have a fitted effect of over 65% in size
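Inhibition was scored as loss of TGF-beta-induced (500 pg/mL final, 18 hours, 37 degrees C) GFP in HEPG2 cells carrying a CAGA-GFP reporter, in DMEM with 1% FBS. Well GFP was summed per cell; Activity was normalised to unstimulated and stimulated DMSO wells, then concentration-response fitting.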
ATXN2 expr inh: reduces ATXN2 reporter expression in HEK-293 cells; HEK-293 ATXN2-luciferase reporter, luminescence, 24 h; Potency, µM (highest dose often 57 µM), inactives show top-dose activity change, negative = inhibition, actives largely listed as inhibitors; actives 0.72% (n = 360,000); AID 1745845; note: potency is the fitted concentration of half-maximal effect; % is set by controls: 0 for no effect and ±100 for the full control effect; nearly all actives have a fitted effect of over 55% in size
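qHTS (up to 57 uM final) was run with 24 h compound exposure of reporter cells at 37 °C. Each well was multiplexed: SteadyGlo luminescence measured ATXN2-luciferase expression after a fluorogenic Gly-Phe-AFC viability readout (25 uM final).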
HepG2 viability: HepG2 cytotoxicity, counter-screen for TGF-b inhibitors; actives 0.76% (n = 410,000); HepG2 CAGA-GFP viability, ATP luminescence, 18 h; Potency, µM (doses to about 46.1 µM), for the others: top-dose activity change, negative = cytotoxicity, usual class: cytotoxic; note: potency is the fitted concentration of half-maximal effect
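HepG2 CAGA-GFP cells (1000/well, DMEM with 1% FBS) received compound, then TGF-beta at 500 pg/mL final, and were incubated 18 hours at 37 degrees C. Viability was read by CellTiter-Glo luminescence. Media-only wells were set as complete cell-killing and DMSO as no toxicity.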
DRD3 agonist: agonists of human D3 dopamine receptor; P35462; D3R DiscoveRx beta-arrestin cells, luminescence, 90 min; max activation, %; actives 0.58% (n = 410,000); in the data active = max activation above about 30%; note: 0% is about no effect
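Cells at 1500/well, incubated overnight, then treated with pinned compounds (dopamine as control) for 90 min at 37 degrees C. DiscoveRx reagent added for 30 - 60 minutes at room temperature; luminescence read.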
* = called active by the depositor; i = inactive; ? = inconclusive; . = no result shown; ! = not confirmed by another sample; [ ] = dose if it differs, or a comment. Sampled rows, rich in hits. Any-hit rate of the full collection: about 4.8%. Unless noted, calls come from the whole dose curve; as a rule, active = well fitted curve in the direction sought with a large enough effect; inconclusive = small, poorly fitted or top-dose-only effect, or another doubt; inactive = no such curve, though single readings can be large; an effect the other way counts as inactive or inconclusive.

SMILES	D3 antag	ATXN viability	TGFb inhibitor	ATXN2 expr inh	HepG2 viability	DRD3 agonist
O=C(NCc1ccccc1)[C@]1(C(F)(F)F)C[C@H](CCCO)CCCO1	.	.	-7%	.	-21%	.
O=C(CCn1c(=O)c2cccn2c2cccnc21)NCCCN1CCN(c2ccc(F)cc2)CC1	-67*	?	?	.	-35%	-4
COc1cccc(-c2sc3ccccc3c2-c2ccc(OCCN3CCCCC3)cc2)c1	-1	.	1%	?	-41%	-27
O=C(CNC(=O)C(c1ccccc1)c1ccccc1)OCC(=O)c1cccc2ccccc12	.	.	20%	.	0%	.
CN(C(=O)C1=CC(c2ccc3c(c2)OCO3)=NS(=O)(=O)N1C)c1ccccc1	.	i	-7%	4%	3%	-12
O=C(c1ccco1)N1CCN(CCCCN2C(=O)c3ccccc3C2=O)CC1	-10	i	-3%	2%	-29%	57*
Cc1c(C)c(C)c(/C=C/c2ccnc3ccccc23)c(C)c1C	.	.	-15%	.	-39%	.
O=C(CCN1C(=O)c2ccccc2S1(=O)=O)Nc1cc(Cl)ccc1Cl	2	i	5%	3%	-10%	2
C#C[C@]1(OC(C)=O)CC[C@H]2[C@@H]3CCC4=CC(=O)CC[C@@H]4[C@H]3CC[C@@]21C	.	i	.	.	.	8
Cc1c(Cn2cnc3c(cnn3C(C)(C)C)c2=O)cccc1C(F)(F)F	.	.	-27%	.	-7%	.
Cc1ccc(CNC(=O)c2cnc(N3CCCCC3)c3ccccc23)cc1	.	.	11µM*	.	1%	10
CN1CCN(C(c2cccc(Cl)c2)c2ccccc2Cl)CC1 (stereo unspecified)	-81*	i	?	-10%	-39%	-22
COc1ccc(-c2nc(-c3ccccc3)c(-c3ccc(F)cc3)[nH]2)c(OC)c1C	.	?	?	?	-16%	-15
Cc1ccc(C23CC4CC(CC(NC(=O)N5CCN(C)CC5)(C4)C2)C3)cc1	?	i	2%	-5%	-12%	-18
O=C(CC(c1ccccc1)c1ccccc1O)NCCN1CCOCC1 (stereo unspecified)	-55*	i	-1%	20%	0%	-4
CC1CCN(c2nc3ccc(C(=O)NCc4ccc(Cl)cc4)cc3s2)CC1	.	i	-6%	90%	-4%	-4
CCn1c2ccccc2c2nnc(N3CCN(c4ccc(OC)cc4)CC3)nc21	.	.	-13%	.	-10%	2
CCOc1ccc(CNc2ccc(N3CCN(Cc4ccccc4)CC3)cc2)cc1	-62*	i	-15%	-21%	-23%	-21
CCN(CC)c1ccc(/C=N/N2CCN(Cc3ccc(C)cc3)CC2)c(O)c1	-59*	i	26%	-13%	-7%	-67
COc1ccccc1-c1ccnc(-n2ncc(C(=O)NCc3cccnc3)c2C)n1	.	i	.	.	.	.
CCN(c1ccccc1)S(=O)(=O)c1ccc(NC(=S)NC(=O)c2cccs2)cc1	-74*	i	?	-24%	-4%	-11
CCCCC(=O)Nc1ccc(C(=O)NCCc2ccccc2)cc1	-62*	i	0%	8%	19%	-17
O=C(N/N=C/c1c[nH]c2ccccc12)c1cc(-c2ccccc2)n[nH]1	10	i	-6%	-18%[11.3 µM]	-46%	-6
CCN(CC)CCN(C(=O)c1ccc2c(c1)OCCO2)c1nc2cc3c(cc2s1)OCO3	-14	i	8%	-8%	-22%	-7
COc1ccc(/C=C2\SC(=N)N(c3nccs3)C2=O)cc1OC	0	?	-25%	11µM*	-10%	-6
SMILES	D3 antag	ATXN viability	TGFb inhibitor	ATXN2 expr inh	HepG2 viability	DRD3 agonist
COc1cccc(/C=N/Nc2ncnc3scc(-c4ccccc4)c23)c1OC	42	i	?	-28%	-61%	36*
Cc1ccc(C(C(=O)NC(C)(C)C)N(CC2CCCO2)C(=O)CCC(=O)Nc2ccccn2)cc1 (stereo unspecified)	6	i	5%	5%	0%	48*
OC(COc1ccc2c(c1)OCO2)CN1CCN(c2ccc(F)cc2)CC1 (stereo unspecified)	?	i	21%	6%	5%	-11
CN1CCN(C(=O)C23CC4CC(C)(CC(C)(C4)C2)C3)CC1	-71*	i	0%	-16%	-27%	-21
COc1ccc(NC(=O)c2c(NCc3cccs3)sc3c2CCCCC3)cc1	.	i	?	?	-9%	-21
Cc1nc(C(=O)NCc2ccccc2)sc1C1(C)CC(c2ccccc2)=NO1 (stereo unspecified)	-50*	i	0%	6%	-3%	-18
O=c1[nH]c(=O)n([C@H]2O[C@H](CO)[C@@H](O)[C@@H]2O)cc1/C=C\Br	.	i	.	-9%	.	.
O=C(NCCN1CCN(c2ccccc2)CC1)C1CCN(S(=O)(=O)N2CCOCC2)CC1	-4	i	-1%	-1%	18%	63*
Fc1ccccc1-n1ncc2c1ncn1nc(-c3ccccc3Cl)nc21	.	.	.	.	1%	6
CC(=O)c1ccc(-c2cccc(C3C4C=CCCC4(C)C(=O)N3Cc3ccccc3)c2)cc1 (stereo unspecified)	.	.	18µM*	.	-19%	.
Cc1nn2c(C)c(C(=O)NCc3cccc(Br)c3)cnc2c1-c1ccccc1	.	.	0%	.	-2%	7
NC(=O)CCCn1c(C(=O)c2cc(Cl)c(N)c(Cl)c2)c2ccc([N+](=O)[O-])cc2[n+]1[O-]	-10	28µM*	7.9µM*	?	-54%	-8
Cc1ccccc1C(=O)NCc1nc2cccnc2n1Cc1ccccc1	.	.	3%	.	-10%	1
COc1cc(/C=C/c2ccc3cccc(O)c3n2)cc(Cl)c1OC	-52*	?	?	30%	-32%	-17
Cc1ccc(NC(=O)c2ccc(Cl)cc2Cl)c(C(=O)c2ccccc2)c1	.	.	?	.	-27%	-5
COc1ccc(CN=Cc2c(O)[nH]c3ccccc23)cc1	-8	?	-26%	-11%[11.3 µM]	-27%	0
O=C(c1ccco1)N1CCN(C(=O)c2cnn(-c3cccc(F)c3)c2C2CCNCC2)CC1	1	i	11%	1%	11%	84*!
